About 260 (1.5%) of roughly 17,000 compounds were called active. The sample holds actives, similar compounds and a random draw of the others, so the mix is not that of the screen.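 The calls were made as follows: active = spot fluorescence over background with P-value below 7% in all four replicate spots, showing protein binding; inactive = the rest.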

For this assay, the target named is Myc proto-oncogene protein (Homo sapiens) (UniProt P01106). In words: binders of human c-Myc, primary screen, biochemical, small molecule microarray, anti-His fluorescence (AID 624141). The conditions noted are these: His-c-Myc binding.
Chain of Myc proto-oncogene protein (Homo sapiens) (P01106 whole entry, looked up): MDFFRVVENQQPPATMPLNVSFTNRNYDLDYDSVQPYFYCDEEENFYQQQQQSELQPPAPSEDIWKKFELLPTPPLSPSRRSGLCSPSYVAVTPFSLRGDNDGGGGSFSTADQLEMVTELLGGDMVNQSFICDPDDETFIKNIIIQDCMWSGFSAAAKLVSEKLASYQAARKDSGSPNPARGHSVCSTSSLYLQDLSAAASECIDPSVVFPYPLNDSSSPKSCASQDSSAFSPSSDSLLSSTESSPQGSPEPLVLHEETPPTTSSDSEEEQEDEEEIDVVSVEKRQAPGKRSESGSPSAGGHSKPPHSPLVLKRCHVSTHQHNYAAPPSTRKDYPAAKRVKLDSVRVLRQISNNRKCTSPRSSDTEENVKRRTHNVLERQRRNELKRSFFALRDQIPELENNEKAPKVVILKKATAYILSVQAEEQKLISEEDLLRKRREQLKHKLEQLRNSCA
As to `C=CCOC(=O)[C@H]1[C@@H]2C(=O)O[C@@H](c3ccccc3)[C@@H](c3ccccc3)N2[C@@H](c2ccc(OCCOC(=O)[C@H]3C[C@H]4C(=O)NCC(=O)N4[C@H]3c3ccc(O)cc3)cc2)[C@]12C(=O)Nc1ccccc12`, the result was inactive.
With `Cc1cc2c(=O)n(C)c(SCC(=O)c3cc4ccccc4o3)nc2s1`, the compound was called inactive.
For the compound `Cc1noc(C)c1S(=O)(=O)Nc1ccc2c(c1)C(=O)N([C@H](C)CO)C[C@@H](C)[C@@H](CN(C)Cc1ccccc1)OCCCC[C@@H](C)O2`, the result was inactive.
As for `COC1OC(O)C(O)C12CC[C@@]1(O2)[C@H](C)C[C@H]2OC(=O)[C@@]3(C)CCC[C@]1(C)C23` (some centres undefined), the compound was classed as inactive.
With `CCn1c2ccccc2c2nnc(SCC(=O)O)nc21`, the compound was classed as inactive.
Take `COc1cc(CN2CCN(CCO)CC2)c([N+](=O)[O-])cc1OC`: the compound was classed as inactive.
Under `Cc1noc(C)c1S(=O)(=O)Nc1ccc2c(c1)C(=O)N([C@H](C)CO)C[C@@H](C)[C@H](CN(C)C(=O)NC(C)C)OCCCC[C@@H](C)O2` stands “inactive”.
For `Cc1cc(C)c2nc(-c3cccnc3)cc(C(=O)Nc3sc(Cc4ccccc4)cc3C(N)=O)c2c1`, the call was inactive.
Consider `COc1ccc(S(=O)(=O)N(C)C[C@H]2Oc3c(NC(=O)C4CCOCC4)cccc3C(=O)N([C@@H](C)CO)C[C@@H]2C)cc1`, for which the compound was called inactive.
On to `O=C(c1ccc(F)cc1)C1CCN(CCCCc2ccccc2)CC1`, for which the compound was called inactive.
The value for `Cc1noc(C)c1S(=O)(=O)Nc1ccc2c(c1)CC(=O)N([C@@H](C)CO)C[C@H](C)[C@H](CN(C)S(=O)(=O)c1ccc(Cl)cc1)O2` was “inactive”; that for `COc1ccccc1N(CC(=O)N1CCCCC1)S(C)(=O)=O` was “inactive”.
Under `Cc1noc(C)c1NC(=O)N(C)C[C@@H]1Oc2ccc(NC(=O)Nc3ccc4c(c3)OCO4)cc2C(=O)N([C@H](C)CO)C[C@H]1C` stands “inactive”; under `Cc1cc2nc(-c3ccc(NC(=O)COc4ccccc4[N+](=O)[O-])cc3)oc2cc1C`, “inactive”; under `C[C@@H]1CN([C@@H](C)CO)C(=O)Cc2cc(NC(=O)CCN3CCOCC3)ccc2O[C@H]1CN(C)S(=O)(=O)c1ccccc1`, “inactive”.
For `C[C@H](CO)N1C[C@H](C)[C@H](CN(C)C(=O)Nc2ccc(C(F)(F)F)cc2)Oc2ccc(NC(=O)Nc3ccccc3)cc2C1=O`, the compound was classed as inactive.
The value for `CNC[C@@H]1Oc2ccc(NC(=O)CCC(F)(F)F)cc2C(=O)N([C@@H](C)CO)C[C@@H]1C` was “inactive”; that for `COc1ccc(S(=O)(=O)N(C)C[C@@H]2Oc3ncc(C#Cc4ccc(F)cc4)cc3C(=O)N([C@H](C)CO)C[C@@H]2C)cc1` was “inactive”; that for `C[C@@H]1CN([C@@H](C)CO)C(=O)c2cc(NC(=O)C3CCCCC3)ccc2O[C@@H](C)CCCCO[C@@H]1CN(C)Cc1ccc(C(=O)O)cc1` was “inactive”.
Regarding `Cc1cc(OCC(=O)Nc2ccccc2C(N)=O)cc(C)c1Br`, the call was inactive.
For the compound `C[C@@H]1CN([C@H](C)CO)C(=O)c2cccc(NS(=O)(=O)c3cccs3)c2O[C@@H]1CN(C)C(=O)Nc1cccc2ccccc12`, the outcome was inactive.
Consider `OC1(c2ccc3c(c2)OCO3)OCC2C(c3ccc4c(c3)OCO4)OCC21O` (centres undefined), for which the outcome was inactive.
On to `NC(=O)C1=C[C@H](c2csc3ccccc23)C[C@H](OCc2ccc(CO)cc2)O1`, for which the outcome was inactive.
Consider `COC(=O)C1=CO[C@@H](O[C@@H]2O[C@H](CO)[C@@H](O)[C@H](O)[C@H]2O)[C@@H]2[C@@H](C)[C@@H](OC(=O)C3=CO[C@@H](O[C@@H]4O[C@H](CO)[C@@H](O)[C@H](O)[C@H]4O)[C@@H]4[C@@H](C)[C@@H](OC(C)=O)C[C@H]34)C[C@H]12`, for which the compound was called inactive.
Turning to `O=C(COc1ccc(C(=O)Nc2ccccc2Cl)cc1)Nc1ccc(Oc2ccccc2)cc1`, the compound was called inactive.
`CC(C)NC(=O)Nc1ccc2c(c1)C(=O)N([C@@H](C)CO)C[C@@H](C)[C@H](CN(C)C(=O)Cc1ccccc1)OCCCC[C@H](C)O2`: the compound was classed as inactive.
Take `CN(C)c1nc(SCCO)nc(N(C)C)n1`: the compound was called inactive.
The value for `Cc1cccc(OCCCC(=O)Nc2sc3c(c2C(N)=O)CCCC3)c1C` was “inactive”; that for `Cc1nnc(SCc2cc(=O)[nH]c(N3CCN(Cc4ccccc4)CC3)n2)s1` was “inactive”.
As for `CC1=COC(O[C@@H]2O[C@H](CO)[C@@H](O)[C@H](O)[C@H]2O)C2C1CC(O)C2CO` (some centres undefined), the result was inactive.
As to `Cn1nnc(NC(=O)COc2ccc(Cl)cc2Cl)n1`, the result was inactive.
As for `COc1ccccc1NC(=O)CNC(=O)c1ccc(C)cc1`, the compound was classed as inactive.
Under `c1ccc2[nH]c(NCCN3CCOCC3)nc2c1` stands “inactive”.
Regarding `COc1ccc(NC(=O)N(C)C[C@@H]2Oc3ccc(NS(C)(=O)=O)cc3C(=O)N([C@@H](C)CO)C[C@@H]2C)cc1`, the compound was classed as inactive.
The value for `Cc1nc(SCC(=O)O)[nH]c(=O)c1Oc1ccccc1` was “inactive”; that for `CC(=O)Nc1sccc1C(=O)NCc1ccco1` was “inactive”; that for `CN(C)c1ccc(NC(=O)CSc2nc3c(c(C(F)(F)F)c2C#N)CCCCCC3)cc1` was “inactive”.
For the compound `C[C@@H]1CN([C@@H](C)CO)C(=O)c2cc(NC(=O)C3CCCCC3)ccc2O[C@@H]1CN(C)S(=O)(=O)c1ccc(F)cc1`, the result was inactive.
The value for `C[C@@H]1CN([C@H](C)CO)C(=O)c2cc(NC(=O)c3ccncc3)ccc2O[C@@H]1CN(C)C(=O)Nc1ccc(F)cc1` was “inactive”; that for `O=C1NC(Cc2c[nH]c3ccccc23)C(=O)N2CCCC12` (centres undefined) was “inactive”; that for `C/C=C(\C)C(=O)O[C@H]1C=CC(=O)O[C@H]1/C=C/[C@H](O)[C@H](C)O` was “inactive”.
With `COC(=O)Cc1csc(Nc2c(C)n(C)n(-c3ccccc3)c2=O)n1`, the result was inactive.
Consider `Cc1c(NC(=O)/C(C#N)=C/c2ccccc2Cl)c(=O)n(-c2ccccc2)n1C`, for which the compound was classed as inactive.
Turning to `C[C@H]1CN([C@@H](C)CO)C(=O)c2cccc(NC(=O)Nc3ccccc3)c2O[C@@H]1CN(C)S(=O)(=O)c1ccc(F)cc1`, the compound was called inactive.
For `Cc1noc(C)c1NC(=O)Nc1ccc2c(c1)CC(=O)N([C@@H](C)CO)C[C@@H](C)[C@@H](CN(C)C(=O)NC(C)C)O2`, the compound was classed as inactive.
The value for `COc1ccc(C#Cc2ccc3c(c2)[C@]2(C(=O)N3)[C@H](C(=O)N3CCCCCCC3)[C@H]3C(=O)O[C@H](c4ccccc4)[C@H](c4ccccc4)N3[C@@H]2c2ccc(O)cc2)cc1` was “inactive”; that for `COc1ccc(C[C@H]2COC(=O)[C@@H]2Cc2ccc(O[C@@H]3O[C@H](CO)[C@@H](O)[C@H](O)[C@H]3O)c(OC)c2)cc1OC` was “inactive”; that for `O=[N+]([O-])c1ccc(NCCNS(=O)(=O)c2ccc(Br)cc2)c(C(F)(F)F)c1` was “inactive”.
Under `C[C@H]1CN([C@@H](C)CO)C(=O)c2cccc(NC(=O)Nc3ccc(C(F)(F)F)cc3)c2O[C@H]1CN(C)C(=O)NC1CCCCC1` stands “active”.
In the case of `O=C(CN1CCOCC1)Nc1ccc(S(=O)(=O)N2CCCC2)cc1`, the compound was called inactive.
Turning to `Cn1c(SCc2nc3ccccc3c(=O)[nH]2)nnc1-c1cc2ccccc2o1`, the call was inactive.
For the compound `CC(C)NC(=O)N(C)C[C@@H]1OCCCC[C@H](C)Oc2ccc(NC(=O)Nc3ccccc3)cc2C(=O)N([C@H](C)CO)C[C@@H]1C`, the compound was called inactive.
The value for `O=C(NCC1CCCO1)c1ccc(NC(=O)c2cc(-n3cnnc3)ccc2Cl)cc1` (centres undefined) was “inactive”.
With `O=C1O[C@@H](c2ccccc2)[C@@H](c2ccccc2)N2[C@@H](c3ccccc3OCCO)[C@]3(C(=O)Nc4ccc(C#CC5(O)CCCCCC5)cc43)[C@@H](C(=O)N3CCCCCCC3)[C@H]12`, the compound was called inactive.
The value for `C[C@H](CO)N1C[C@H](C)[C@H](CN(C)C)Oc2ccc(NC(=O)Nc3ccc(F)cc3)cc2CC1=O` was “inactive”; that for `Cc1noc(C)c1NC(=O)N(C)C[C@@H]1Oc2ccc(NC(=O)C3CC3)cc2C(=O)N([C@H](C)CO)C[C@@H]1C` was “inactive”; that for `CCn1c(SCC(=O)Nc2sc3c(c2C#N)CCCC3)nnc1-c1ccccc1O` was “inactive”.
For `C[C@@H]1CN([C@H](C)CO)C(=O)c2cccc(NS(C)(=O)=O)c2O[C@@H]1CN(C)C(=O)Nc1cccc2ccccc12`, the result was inactive.
For `COc1ccc(S(=O)(=O)N(C)C[C@@H]2Oc3ccc(NC(=O)CCC(F)(F)F)cc3C(=O)N([C@@H](C)CO)C[C@H]2C)cc1`, the compound was called inactive.
`C[C@H](CO)N1C[C@H](C)[C@H](CN(C)S(=O)(=O)c2cn(C)cn2)Oc2ccc(N(C)C)cc2C1=O`: the result was inactive.
Regarding `C[C@@H]1CCCCO[C@H](CN(C)Cc2ccccc2)[C@H](C)CN([C@@H](C)CO)C(=O)c2cc(NS(=O)(=O)c3ccccc3)ccc2O1`, the compound was called inactive.
The value for `COc1cc(O)c2c(=O)c(O[C@@H]3O[C@@H](CO)[C@H](O)[C@H]3O[C@@H]3O[C@@H](C)[C@H](O)[C@@H](O)[C@H]3O)c(-c3ccc(O)cc3)oc2c1` was “inactive”; that for `C[C@@H]1CN([C@H](C)CO)C(=O)c2cc(NS(=O)(=O)c3cn(C)cn3)ccc2O[C@@H](C)CCCCO[C@H]1CN(C)C` was “inactive”; that for `C[C@@H]1CN([C@H](C)CO)C(=O)CCCn2nncc2CO[C@@H]1CN(C)Cc1ccc2c(c1)OCCN2C` was “inactive”.
With `COc1cccc(NC(=O)c2cc([N+](=O)[O-])ccc2NC(=O)CN2CCCCCC2)c1`, the compound was called inactive.
With `C[C@H]1CN([C@@H](C)CO)C(=O)c2cccc(NC(=O)c3cnccn3)c2O[C@H]1CN(C)C(=O)Nc1ccccc1`, the call was inactive.
As for `Cc1ccc(-n2c(SCC(=O)Nc3ccccc3F)nnc2-c2ccccc2)cc1C`, the call was inactive.
In the case of `CN(CC(=O)O)S(=O)(=O)c1ccc(F)c2ccccc12`, the call was inactive.
Consider `Cc1cc(C(=O)Nc2cccc3c2O[C@@H](CN(C)Cc2ccc4c(c2)OCO4)[C@@H](C)CN([C@@H](C)CO)C3=O)n(C)n1`, for which the call was inactive.
As to `COC(=O)COc1c(Sc2ccc([N+](=O)[O-])cc2)c(C)nn1-c1ccccc1`, the result was inactive.
As for `O=C(Nc1cccc(CCc2ccccn2)c1)c1ccc(Cl)cc1`, the compound was called inactive.
In the case of `C[C@H]1CN([C@@H](C)CO)C(=O)c2cc(N(C)C)ccc2O[C@@H]1CN(C)C(=O)Nc1ccc2c(c1)OCO2`, the compound was classed as inactive.
For `CNC[C@@H]1OCCCC[C@H](C)Oc2ccc(NC(=O)Nc3ccccc3)cc2C(=O)N([C@H](C)CO)C[C@H]1C`, the compound was classed as inactive.
For `C[C@@H]1CCCCO[C@H](CN(C)C(=O)C2CCCCC2)[C@@H](C)CN([C@@H](C)CO)C(=O)c2cc(NC(=O)Nc3ccccc3)ccc2O1`, the compound was classed as active.

These data come from PubChem BioAssay AID624141 (Broad Institute, 2012).
